# Laboratory results reported in PubChem BioAssay (EPA / NIEHS).
# Inconclusive results are not listed. Active and inactive are the calls of the source. Rule for the calls, unless noted: active = hit-call score of the fitted dose curve at least 0.9, where 1 is the maximum; inconclusive = response in the unintended direction; inactive = score below 0.9.
# Key:
# [1] = target: human Retinoic Acid Receptor beta (RARb), RARB (gene 5915) (UniProt P10826); assay: ATG_RARb_TRANS: Attagene TRANS-FACTORIAL HepG2 Assay for human Retinoic Acid Receptor beta (AID 2283004)
# Chain of human Retinoic Acid Receptor beta (RARb), RARB (gene 5915) (P10826 whole entry, looked up, the tested form may be a part): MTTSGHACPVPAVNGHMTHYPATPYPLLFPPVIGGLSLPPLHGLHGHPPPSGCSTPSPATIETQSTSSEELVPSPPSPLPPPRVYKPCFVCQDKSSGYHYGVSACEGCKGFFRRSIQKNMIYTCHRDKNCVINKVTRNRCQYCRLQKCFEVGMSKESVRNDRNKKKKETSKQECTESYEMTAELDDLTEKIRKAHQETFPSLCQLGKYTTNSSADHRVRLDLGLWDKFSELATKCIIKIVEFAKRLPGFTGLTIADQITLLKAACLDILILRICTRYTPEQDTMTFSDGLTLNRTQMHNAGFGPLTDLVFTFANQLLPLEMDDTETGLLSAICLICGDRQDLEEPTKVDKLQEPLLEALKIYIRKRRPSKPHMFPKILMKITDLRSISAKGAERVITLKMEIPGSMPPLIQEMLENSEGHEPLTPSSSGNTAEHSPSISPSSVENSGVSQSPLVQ
# Procedure, shortened: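 Fluorescent capillary-electrophoresis detection of GAL4-UAS reporter mRNA defines the endpoint, with induction over DMSO-treated wells scored as activity. Transiently transfected human hepatoma HepG2 cells expressing exogenous NR–Gal4 proteins are exposed to test chemicals for 24 h.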
# [2] = target: Peroxisome proliferator-activated receptor gamma (Homo sapiens) (UniProt P37231); assay: ATG_PPARg_TRANS: Attagene TRANS-FACTORIAL HepG2 Assay for human Peroxisome Proliferator-activated Receptor-gamma (PPARg) (AID 2283007)
# Chain of Peroxisome proliferator-activated receptor gamma (Homo sapiens) (P37231 whole entry, looked up, the tested form may be a part): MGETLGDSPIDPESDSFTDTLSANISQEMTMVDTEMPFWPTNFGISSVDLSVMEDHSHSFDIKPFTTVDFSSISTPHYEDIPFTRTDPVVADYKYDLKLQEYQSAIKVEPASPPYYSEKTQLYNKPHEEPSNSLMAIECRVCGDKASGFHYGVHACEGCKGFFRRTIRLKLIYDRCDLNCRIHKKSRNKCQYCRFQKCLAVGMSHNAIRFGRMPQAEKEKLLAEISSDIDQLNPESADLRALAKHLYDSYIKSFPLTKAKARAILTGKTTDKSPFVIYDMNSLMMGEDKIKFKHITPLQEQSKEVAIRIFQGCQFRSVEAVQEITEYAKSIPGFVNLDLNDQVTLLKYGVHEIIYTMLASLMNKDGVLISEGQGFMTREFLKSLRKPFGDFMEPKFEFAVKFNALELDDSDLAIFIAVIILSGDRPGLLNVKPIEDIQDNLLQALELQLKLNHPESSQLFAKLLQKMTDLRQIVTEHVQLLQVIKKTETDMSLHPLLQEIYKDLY
# Procedure, shortened: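 Transient transfection of HepG2 with GAL4-UAS-driven reporter units; chemical dosing 24 h; total RNA → oligo(dT) RT → PCR with reporter primers → 6-FAM primer extension → HpaI digest 2 h 37 C → capillary electrophoresis. Positive direction vs DMSO.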
# [3] = target: Nuclear receptor subfamily 1 group I member 2 (Homo sapiens) (UniProt O75469); assay: ATG_PXR_TRANS: Attagene TRANS-FACTORIAL HepG2 Assay for human Pregnane X Receptor (PXR) (AID 2283008)
# Chain of Nuclear receptor subfamily 1 group I member 2 (Homo sapiens) (O75469 whole entry, looked up, the tested form may be a part): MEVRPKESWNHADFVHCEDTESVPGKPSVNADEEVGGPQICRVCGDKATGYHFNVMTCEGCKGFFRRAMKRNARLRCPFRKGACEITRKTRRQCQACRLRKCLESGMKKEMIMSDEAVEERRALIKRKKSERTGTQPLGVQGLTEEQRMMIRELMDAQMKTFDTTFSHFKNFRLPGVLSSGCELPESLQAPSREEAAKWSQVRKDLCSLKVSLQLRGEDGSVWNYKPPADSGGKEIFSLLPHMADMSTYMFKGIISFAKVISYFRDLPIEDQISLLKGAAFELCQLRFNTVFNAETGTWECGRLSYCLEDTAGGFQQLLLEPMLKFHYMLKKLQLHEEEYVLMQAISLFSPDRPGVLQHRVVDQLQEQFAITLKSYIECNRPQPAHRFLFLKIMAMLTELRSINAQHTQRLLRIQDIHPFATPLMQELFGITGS
# Procedure, shortened: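 Transactivation by exogenous PXR–GAL4 fusion measured as reporter transcript induction after 24 h compound treatment of transfected human HepG2 cells. Read-out via RT-PCR and capillary electrophoresis of labelled fragments, fitted upward relative to DMSO.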
# [4] = target: human Retinoic Acid Receptor gamma (RARg), RARG (gene 5916) (UniProt P13631); assay: ATG_RARg_TRANS: Attagene TRANS-FACTORIAL HepG2 Assay for human Retinoic Acid Receptor gamma (RARg) (AID 2283009)
# Chain of human Retinoic Acid Receptor gamma (RARg), RARG (gene 5916) (P13631 whole entry, looked up, the tested form may be a part): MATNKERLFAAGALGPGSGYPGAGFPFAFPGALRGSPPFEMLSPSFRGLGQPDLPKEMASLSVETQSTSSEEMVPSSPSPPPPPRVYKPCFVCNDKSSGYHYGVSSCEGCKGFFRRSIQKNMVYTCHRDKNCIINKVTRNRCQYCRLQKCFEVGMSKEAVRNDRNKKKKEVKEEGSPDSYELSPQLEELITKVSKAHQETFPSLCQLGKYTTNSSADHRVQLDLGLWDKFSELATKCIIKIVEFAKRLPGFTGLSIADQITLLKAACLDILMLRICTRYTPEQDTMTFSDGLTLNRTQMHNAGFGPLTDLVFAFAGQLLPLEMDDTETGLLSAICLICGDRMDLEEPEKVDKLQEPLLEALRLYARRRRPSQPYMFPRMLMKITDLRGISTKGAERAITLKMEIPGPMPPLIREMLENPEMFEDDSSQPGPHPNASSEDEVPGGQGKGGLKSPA
# Procedure, shortened: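 Gain-of-signal relative to DMSO is reported from fluorescent capillary electrophoresis of RT-PCR reporter products. These came from HepG2 cells expressing transfected RARg-GAL4 chimeras with UAS reporters, harvested 24 h after dosing.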
# [5] = target: human RAR-related Orphan Receptor beta (RORb), RORB (gene 6096) (UniProt Q92753); assay: ATG_RORb_TRANS: Attagene TRANS-FACTORIAL HepG2 Assay for human RAR-related Orphan Receptor beta (RORb) (AID 2283010)
# Chain of human RAR-related Orphan Receptor beta (RORb), RORB (gene 6096) (Q92753 whole entry, looked up, the tested form may be a part): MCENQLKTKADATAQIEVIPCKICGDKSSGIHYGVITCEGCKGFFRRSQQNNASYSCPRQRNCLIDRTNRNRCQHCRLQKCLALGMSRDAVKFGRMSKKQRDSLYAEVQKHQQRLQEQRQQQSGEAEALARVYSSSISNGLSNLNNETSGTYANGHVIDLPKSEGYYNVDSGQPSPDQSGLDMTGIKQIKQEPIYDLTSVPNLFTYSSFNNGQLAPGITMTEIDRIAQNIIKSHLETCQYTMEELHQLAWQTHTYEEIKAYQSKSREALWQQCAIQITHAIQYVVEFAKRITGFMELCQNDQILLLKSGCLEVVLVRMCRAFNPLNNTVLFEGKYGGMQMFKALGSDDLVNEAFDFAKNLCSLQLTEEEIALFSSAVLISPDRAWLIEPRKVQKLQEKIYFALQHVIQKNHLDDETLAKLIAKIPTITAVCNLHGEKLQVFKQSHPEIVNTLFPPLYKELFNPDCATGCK
# Procedure, shortened: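 Multiplexed transcription-factor reporter assay: HepG2 cells transiently carrying NR-Gal4/GAL4-UAS constructs, 24 h treatment, mRNA quantified by RT-PCR plus capillary electrophoresis fluorescence; activity scored as induction over DMSO.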
# [6] = target: Retinoic acid receptor alpha (Homo sapiens) (UniProt P10276); assay: ATG_RARa_TRANS: Attagene TRANS-FACTORIAL HepG2 Assay for human Retinoic Acid Receptor alpha (RARa) (AID 2283005)
# Chain of Retinoic acid receptor alpha (Homo sapiens) (P10276 whole entry, looked up, the tested form may be a part): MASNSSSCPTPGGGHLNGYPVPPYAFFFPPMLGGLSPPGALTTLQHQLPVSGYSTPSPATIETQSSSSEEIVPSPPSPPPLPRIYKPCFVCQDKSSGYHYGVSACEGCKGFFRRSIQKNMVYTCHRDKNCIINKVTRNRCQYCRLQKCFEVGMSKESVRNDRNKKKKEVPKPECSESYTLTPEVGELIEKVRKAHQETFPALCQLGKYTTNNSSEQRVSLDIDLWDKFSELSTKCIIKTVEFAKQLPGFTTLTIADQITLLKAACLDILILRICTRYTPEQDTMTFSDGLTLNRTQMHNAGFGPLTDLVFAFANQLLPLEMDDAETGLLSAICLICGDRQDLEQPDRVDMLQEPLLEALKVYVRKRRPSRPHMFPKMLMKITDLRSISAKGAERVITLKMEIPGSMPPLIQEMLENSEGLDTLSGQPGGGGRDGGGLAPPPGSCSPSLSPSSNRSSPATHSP
# Procedure, shortened: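 HepG2 transiently transfected with multiplex GAL4-UAS reporter units including a human RARa–GAL4 chimera; 24 h compound exposure. Reporter mRNA quantified by RT-PCR, 6-FAM labeling and capillary electrophoresis; gain of signal versus DMSO.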
# [7] = target: human RAR-related Orphan Receptor gamma (RORg), RORC (gene 6097) (UniProt P51449); assay: ATG_RORg_TRANS: Attagene TRANS-FACTORIAL HepG2 Assay for human RAR-related Orphan Receptor gamma (RORg) (AID 2283011)
# Chain of human RAR-related Orphan Receptor gamma (RORg), RORC (gene 6097) (P51449 whole entry, looked up, the tested form may be a part): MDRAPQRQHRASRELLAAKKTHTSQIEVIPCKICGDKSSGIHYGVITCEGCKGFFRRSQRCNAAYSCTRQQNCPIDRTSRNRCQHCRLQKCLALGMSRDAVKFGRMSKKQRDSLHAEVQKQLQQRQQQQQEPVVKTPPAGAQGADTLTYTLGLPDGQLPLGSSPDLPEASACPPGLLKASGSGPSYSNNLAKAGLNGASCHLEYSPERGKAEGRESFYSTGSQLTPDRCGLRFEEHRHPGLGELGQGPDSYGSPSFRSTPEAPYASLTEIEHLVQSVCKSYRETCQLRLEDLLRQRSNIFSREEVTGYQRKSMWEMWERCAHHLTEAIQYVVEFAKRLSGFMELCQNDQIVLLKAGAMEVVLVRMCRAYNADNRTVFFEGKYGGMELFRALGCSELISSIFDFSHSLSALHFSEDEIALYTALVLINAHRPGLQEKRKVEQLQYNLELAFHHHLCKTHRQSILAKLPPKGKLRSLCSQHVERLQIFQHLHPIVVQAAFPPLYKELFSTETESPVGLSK
# Procedure, shortened: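 Chimeric RORg-Gal4 transactivation in transfected HepG2; 24 h exposure; RT-PCR/capillary electrophoresis readout of reporter mRNA, DMSO baseline.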
# [8] = target: Retinoic acid receptor RXR-alpha (Homo sapiens) (UniProt P19793); assay: ATG_RXRa_TRANS: Attagene TRANS-FACTORIAL HepG2 Assay for human Retinoid X Receptor alpha (RXRa) (AID 2283012)
# Chain of Retinoic acid receptor RXR-alpha (Homo sapiens) (P19793 whole entry, looked up, the tested form may be a part): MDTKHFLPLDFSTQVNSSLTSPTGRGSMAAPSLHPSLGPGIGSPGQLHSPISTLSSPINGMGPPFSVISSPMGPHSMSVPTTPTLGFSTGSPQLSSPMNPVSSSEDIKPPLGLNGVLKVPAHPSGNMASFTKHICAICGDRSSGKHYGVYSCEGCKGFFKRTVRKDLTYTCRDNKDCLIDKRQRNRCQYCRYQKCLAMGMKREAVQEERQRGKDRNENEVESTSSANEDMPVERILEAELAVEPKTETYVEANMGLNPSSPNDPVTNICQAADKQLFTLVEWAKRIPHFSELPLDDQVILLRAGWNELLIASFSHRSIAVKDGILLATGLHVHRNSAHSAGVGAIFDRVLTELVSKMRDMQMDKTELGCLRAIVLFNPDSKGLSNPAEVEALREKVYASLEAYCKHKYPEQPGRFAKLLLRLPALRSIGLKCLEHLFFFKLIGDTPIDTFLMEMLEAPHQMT
# Procedure, shortened: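 Chimeric NR-GAL4 trans-activation in HepG2, 24 h treatment; reporter transcripts quantified by fluorescence on capillary electrophoresis, analysed for upward change from DMSO.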
# [9] = read-out: Intercellular Adhesion Molecule 1 (ICAM1), ICAM1 (gene 3383); assay: BSK_3C_ICAM1: BioMAP Diversity Plus: 3C Assay for Intercellular Adhesion Molecule 1 (ICAM1) Biomarker Activity (AID 2283003; active = hit-call score of the fitted dose curve at least 0.9, where 1 is the maximum; inactive = score below 0.9); settings: primary human endothelial cells (HUVEC); actives raise or lower the signal
# Procedure, shortened: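 Using DMSO as baseline, bidirectional curve fitting was applied to ICAM-1 ELISA signals from HUVEC in the 3C system, measured 24 h after compound addition.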
smiles,measurement,setting,value
c1c[nH]cn1,outcome,[1],inactive
same,outcome,[2],inactive
same,outcome,[3],inactive
same,outcome,[4],inactive
same,outcome,[5],inactive
O=C1CCCC1,outcome,[1],inactive
same,outcome,[6],inactive
same,outcome,[4],inactive
same,outcome,[5],inactive
same,outcome,[7],inactive
same,outcome,[8],inactive
C=C[Si](C)(C)O[Si](C)(C)C=C,outcome,[1],inactive
same,outcome,[6],inactive
same,outcome,[4],inactive
same,outcome,[5],inactive
same,outcome,[7],inactive
same,outcome,[8],inactive
O=C1CCCC(=O)O1,outcome,[1],inactive
same,outcome,[3],inactive
same,outcome,[5],inactive
same,outcome,[7],inactive
O=C1CCCCCCCCCCC(=O)OCCO1,outcome,[1],inactive
same,outcome,[6],inactive
same,outcome,[2],inactive
same,outcome,[3],inactive
same,outcome,[4],inactive
same,outcome,[5],inactive
same,outcome,[8],inactive
CCOC(=O)Cc1cccc2ccccc12,outcome,[1],inactive
same,outcome,[6],inactive
same,AC50,[2],44.5 µM (active)
same,outcome,[3],inactive
same,outcome,[4],inactive
same,outcome,[8],inactive
CC/C=C\CCOC(=O)CCCCC,outcome,[1],inactive
same,outcome,[6],inactive
same,outcome,[3],inactive
same,outcome,[8],inactive
OCCc1ccncc1,outcome,[1],inactive
same,outcome,[6],inactive
same,outcome,[2],inactive
same,outcome,[5],inactive
CC(=O)Oc1ccc(C)cc1,outcome,[1],inactive
same,outcome,[2],inactive
same,outcome,[4],inactive
same,outcome,[5],inactive
same,outcome,[8],inactive
CCCc1ccc(OC)cc1,outcome,[1],inactive
same,outcome,[2],inactive
same,outcome,[3],inactive
same,outcome,[5],inactive
same,outcome,[7],inactive
Cc1ccc(C(C)(C)C)cc1,outcome,[1],inactive
same,outcome,[3],inactive
same,outcome,[5],inactive
same,outcome,[7],inactive
same,outcome,[8],inactive
CC[C@H]1OC(=O)[C@H](C)[C@@H](O[C@H]2C[C@@](C)(OC)[C@@H](O)[C@H](C)O2)[C@H](C)[C@@H](O[C@@H]2O[C@H](C)C[C@H](N(C)C)[C@H]2O)[C@](C)(O)C[C@@H](C)C(=NOCOCCOC)[C@H](C)[C@@H](O)[C@]1(C)O,outcome,[1],inactive
same,outcome,[6],inactive
same,outcome,[3],inactive
O=C1C(N(CO)C(=O)NCO)N(CO)C(=O)N1CO (configuration not stated),outcome,[1],inactive
same,outcome,[6],inactive
same,outcome,[2],inactive
same,outcome,[4],inactive
same,outcome,[5],inactive
same,outcome,[7],inactive
CC(C)=CCC/C(C)=C\C#N,outcome,[1],inactive
same,outcome,[2],inactive
same,AC50,[3],29.3 µM (active)
same,outcome,[5],inactive
same,outcome,[7],inactive
CC(C)C1=CC2=CC[C@@H]3[C@](C)(CCC[C@@]3(C)C(=O)O)[C@H]2CC1,outcome,[1],inactive
same,AC50,[2],43.9 µM (active)
same,AC50,[3],1.55 µM (active)
same,outcome,[5],inactive
same,outcome,[8],inactive
N#[N+]c1ccc2c(S(=O)(=O)[O-])cccc2c1O,outcome,[9],inactive
same,outcome,[4],inactive
same,outcome,[5],inactive
same,outcome,[8],inactive
Cc1ccccc1C,outcome,[1],inactive
same,outcome,[2],inactive
same,outcome,[3],inactive
same,outcome,[4],inactive
same,outcome,[8],inactive
O=C1c2cccc(O)c2C(=O)c2c(O)cc(CO)cc21,outcome,[1],inactive
same,outcome,[6],inactive
same,AC50,[2],50.3 µM (active)
same,AC50,[3],5.78 µM (active)
same,outcome,[4],inactive
same,outcome,[8],inactive
CCc1nccnc1C,outcome,[1],inactive
same,outcome,[2],inactive
same,outcome,[3],inactive
same,outcome,[5],inactive
same,outcome,[8],inactive
C[Si](C)O[Si](C)(C)O[Si](C)(C)O[Si](C)C,outcome,[1],inactive
same,outcome,[2],inactive
same,outcome,[3],inactive
same,outcome,[4],inactive
same,outcome,[8],inactive
CCCCCCCCC(=O)OCC,outcome,[1],inactive
same,outcome,[2],inactive
same,outcome,[3],inactive
same,outcome,[4],inactive
same,outcome,[8],inactive
C=C(C)c1cccc(C(C)(C)N=C=O)c1,outcome,[1],inactive
same,AC50,[2],5.62 µM (active)
same,outcome,[4],inactive
same,outcome,[7],inactive
COC(F)(F)C(F)(C(F)(F)F)C(F)(F)F,outcome,[1],inactive
same,outcome,[5],inactive
same,outcome,[8],inactive
CC(C)(C)c1n[nH]c(=O)n(N)c1=O,outcome,[1],inactive
same,outcome,[2],inactive
same,outcome,[3],inactive
same,outcome,[4],inactive
same,outcome,[7],inactive
same,outcome,[8],inactive
CCC(CO)CO,outcome,[1],inactive
same,outcome,[3],inactive
same,outcome,[5],inactive
same,outcome,[8],inactive
Cc1c(C)c([N+](=O)[O-])c(C(C)(C)C)c([N+](=O)[O-])c1C,outcome,[1],inactive
same,outcome,[6],inactive
same,outcome,[2],inactive
same,AC50,[3],2 µM (active)
same,outcome,[4],inactive
same,outcome,[5],inactive
same,outcome,[7],inactive
same,AC50,[8],12.7 µM (active)
C=C(C)CCO,outcome,[1],inactive
same,outcome,[6],inactive
same,outcome,[3],inactive
same,outcome,[4],inactive
same,outcome,[5],inactive
same,outcome,[7],inactive
same,outcome,[8],inactive
CC1=NC(C)OC1C (configuration not stated),outcome,[1],inactive
same,outcome,[6],inactive
same,outcome,[2],inactive
same,AC50,[3],19.8 µM (active)
same,outcome,[8],inactive
COc1ccc(C(Cl)=C(c2ccc(OC)cc2)c2ccc(OC)cc2)cc1,outcome,[1],inactive
same,outcome,[6],inactive
same,AC50,[3],3.67 µM (active)
same,outcome,[4],inactive
same,outcome,[7],inactive
same,outcome,[8],inactive
O=[N+]([O-])C1(Br)COCOC1,outcome,[1],inactive
same,outcome,[2],inactive
same,outcome,[8],inactive
O=c1n(CCO)c(=O)n(CCO)c(=O)n1CCO,outcome,[1],inactive
same,outcome,[4],inactive
same,outcome,[5],inactive
same,outcome,[7],inactive
same,outcome,[8],inactive
